S1P4 agonist – activates the human S1P4 receptor; S1P4-expressing cell line, agonist reporter assay; activation, % at 4.98 µM; actives 0.35% (n = 220,000); AID 1509; in the data active = activation above about 11%
Target sequence (O95977 whole entry, looked up): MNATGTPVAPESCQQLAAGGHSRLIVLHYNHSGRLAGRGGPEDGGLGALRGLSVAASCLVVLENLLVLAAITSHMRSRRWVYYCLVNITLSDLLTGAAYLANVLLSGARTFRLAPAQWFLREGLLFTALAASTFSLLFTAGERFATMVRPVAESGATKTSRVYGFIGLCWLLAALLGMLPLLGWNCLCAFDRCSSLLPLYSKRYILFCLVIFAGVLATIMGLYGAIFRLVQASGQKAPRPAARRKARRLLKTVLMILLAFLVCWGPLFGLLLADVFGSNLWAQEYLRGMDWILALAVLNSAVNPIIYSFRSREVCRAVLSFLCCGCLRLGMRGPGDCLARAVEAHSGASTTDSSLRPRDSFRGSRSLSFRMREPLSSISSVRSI
KCC2 mod – modulates chloride dependent transport by human KCC2; Q9H2X9; KCC2 cells, thallium flux FluoZin-2 fluorescence; B-score of Tl+ flux slope (higher = more flux/activation; lower = inhibition) at 10 µM; actives 2.2% (n = 190,000);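 active = thallium flux slope and its plate-corrected score both differing from the plate sample mean at a set confidence after two filtering rounds, in either direction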;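 also: slope of fluorescence scaled to starting intensity during 10 to 20 s after thallium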
S1P3 antagonist – S1P3 (human) receptor antagonism; CHO S1P3 NFAT-BLA reporter, FRET fluorescence, antagonist mode; Q99500; actives 0.27% (n = 170,000); inhibition, % at 4.98 µM; AID 485;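 active = inhibition above the plate cutoff, the mean inhibition of test wells on that plate plus 3 SD, cut at about 28% in these data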;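 also: cells challenged with S1P at its EC80 of 0.8 µM; blue over green emission ratio from cleaved BLA substrate after 4 h stimulation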
RAM inhibit – inhibitors of the yeast RAM network; S. cerevisiae dse1pr::URA3 reporter, 5-FOA growth OD615, 2 d; analog-sensitive cbk1-as2 kinase mutant strain; inhibition, % at 50 µM; AID 868; actives 1.8% (n = 190,000);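 active = inhibition above a set limit, 3 SD over mean compound inhibition, cut at about 8.4% in these data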;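 also: inhibition rescues growth on 5-FOA so higher OD means more RAM inhibition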
ROMK mod – human ROMK K+ channel modulation, primary screen | Tet-inducible ROMK, thallium flux fluorescence; actives lie on both sides | B-score at 10 µM | actives 2% (n = 130,000) | AID 1918;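 active = signal ratio slope over the read window, or its plate-corrected B-score, at least 3 SD from the plate mean, either direction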;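 also: B-score of the F/F0 ratio slope over 7 to 12 s after thallium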
Target sequence (P48048 whole entry, looked up): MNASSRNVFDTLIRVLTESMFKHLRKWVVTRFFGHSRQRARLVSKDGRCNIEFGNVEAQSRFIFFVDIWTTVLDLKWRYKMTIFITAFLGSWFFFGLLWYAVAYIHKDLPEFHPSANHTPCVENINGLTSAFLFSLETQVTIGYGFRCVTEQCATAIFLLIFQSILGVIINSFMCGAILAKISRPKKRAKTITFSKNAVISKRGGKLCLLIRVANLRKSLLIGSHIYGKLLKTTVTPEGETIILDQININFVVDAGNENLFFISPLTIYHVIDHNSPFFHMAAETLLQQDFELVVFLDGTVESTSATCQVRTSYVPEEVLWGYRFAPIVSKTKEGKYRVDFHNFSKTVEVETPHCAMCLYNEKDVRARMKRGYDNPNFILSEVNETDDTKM
S1P4 antagonist – antagonists of human S1P4 receptor; AID 1510; actives 0.26% (n = 220,000); inhibition, % at 4.98 µM; O95977; S1P4-expressing cells, antagonist mode, reporter read-out; in the data active = inhibition above about 29%
KCC2 sec1 – confirmation of human KCC2 transport modulators; actives 15% (n = 3,700); normalised thallium flux (F/F0 slope) at 10 µM; shares compounds with KCC2 mod; HEK293-KCC2, thallium flux, FluoZin2 fluorescence; active compounds read high;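 active = thallium flux slope above the same plate's solvent-only control mean plus 3 SD; inconclusive = the two replicate wells disagree; inactive = no significant difference from solvent-only control wells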
KCC2 bumet counter – bumetanide-insensitive thallium flux in KCC2 cells with ouabain, counter-screen | HEK293-KCC2 + bumetanide/ouabain, thallium flux FluoZin2; active compounds read high | shares compounds with KCC2 mod | actives 49% (n = 3,700) | normalized thallium flux at 10 µM;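 active = thallium entry rate above the same plate's blocked-transporter control wells by more than 3 SD; inconclusive = the two repeat wells disagree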;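 also: raw slope of fluorescence over initial fluorescence between 10 and 20 s after thallium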
KCC2 sec2 – confirmation of human KCC2 transport modulators; normalized thallium flux at 10 µM; actives 23% (n = 3,700); shares compounds with KCC2 mod; HEK293-KCC2, thallium flux FluoZin2 fluorescence; actives lie on both sides; F/F0 rise rate, 10–20 s post-thallium; AID 1715;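 active = thallium flux slope more than 3 SD above or below the plate's solvent-only control mean, mostly below; inconclusive = the two repeat wells disagreed; inactive = no significant shift from solvent-only controls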
HEK counter1 – acts in parental HEK cells, KCC2 counter-screen. thallium flux rate (normalised fluorescence) at 10 µM. actives 46% (n = 3,700). AID 1716. HEK293 parental cells, thallium flux FluoZin2, ouabain; baseline-ratio fluorescence slope, 10–20 s after thallium. shares compounds with KCC2 mod;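 active = thallium flux rate significantly above the same plate's solvent-only control wells, beyond their mean plus 3 SD; inconclusive = the two replicate wells gave conflicting results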
KCC2 ouabain – KCC2 (human) modulation, ouabain retest; shares compounds with KCC2 mod; HEK293-KCC2, thallium flux FluoZin2 fluorescence; bidirectional: low = inhibitor, high = activator; raw Tl+ flux slope (below DMSO = inhibition, above = activation) at 10 µM; actives 48% (n = 3,700); AID 1717;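 active = thallium flux slope beyond 3 SD from same-plate DMSO control mean in most replicates, usually higher, sometimes lower; inconclusive = repeat tests gave conflicting results; inactive = no significant difference from controls in most replicates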;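 also: slope of initial-normalized fluorescence between seconds 10 and 20 after thallium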
HEK counter2 – parental HEK flux effect, counter-screen 2. shares compounds with KCC2 mod. HEK293 parental, thallium flux FluoZin-2 fluorescence slope. thallium flux slope at 10 µM. actives 33% (n = 3,700). AID 1718;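 active = thallium flux slope above the same plate's solvent-control mean plus 3 SD in both duplicate wells; inconclusive = duplicate wells that disagreed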;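 also: run without ouabain in cells lacking the KCC2 cotransporter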
Numbers stand for hits; i = inactive; ? = inconclusive; nt = no result shown. This is a sample that favours compounds with a hit; in the whole collection about 5.1% have one here.

SMILES	S1P4 agonist	KCC2 mod	S1P3 antagonist	RAM inhibit	ROMK mod	S1P4 antagonist	KCC2 sec1	KCC2 bumet counter	KCC2 sec2	HEK counter1	KCC2 ouabain	HEK counter2
Cc1ccnc(-n2c(C)cc(/C=N/NC(=O)COc3cccc4cccnc34)c2C)c1	i	i	i	nt	i	i	nt	nt	nt	nt	nt	nt
COc1cc(Nc2ncnc(N)n2)cc(OC)c1	i	i	i	nt	i	i	nt	nt	nt	nt	nt	nt
O=C(C1=C[C@H](c2ccc(C(F)(F)F)cc2)C[C@H](OCc2ccc(CO)cc2)O1)N1CCCCCCC1	i	i	i	i	nt	i	nt	nt	nt	nt	nt	nt
Cc1ccccc1Cn1nc(C)c(NC(=O)C2c3ccccc3Oc3ccccc32)c1C	i	i	i	i	nt	i	nt	nt	nt	nt	nt	nt
CN(C)c1ccc(NC(=O)c2sc(SCC(=O)Nc3nccs3)nc2N)cc1	i	14	nt	i	i	i	i	0.013	i	0.012	?	0.014
CCCN(CCC)S(=O)(=O)c1ccc(C(=O)Nc2nnc(-c3cc(OC)cc(OC)c3)o2)cc1	i	10.4	i	i	nt	i	i	0.0205	i	?	0.0287	i
CCN1CCN(C(=O)C2CCN(C(=O)c3cc4sccc4n3CC)CC2)CC1	i	i	i	i	nt	i	nt	nt	nt	nt	nt	nt
O=C(Cn1nnc(-c2ccccc2)n1)NNC(=O)c1ccco1	i	nt	i	i	nt	i	nt	nt	nt	nt	nt	nt
CCN(CC)c1ccc(C(=O)N/N=C(\C)c2ccc(OC)c(OC)c2)cc1	i	i	i	i	i	i	nt	nt	nt	nt	nt	nt
COc1ccc(C2c3ccc(O)cc3Oc3ncn4nc(-c5ccncc5)nc4c32)cc1OC (stereo unspecified)	i	i	i	nt	nt	i	nt	nt	nt	nt	nt	nt
CCCC1=NN2C(=N)/C(=C\c3cc(C)n(-c4cc(C)cc(C)c4)c3C)C(=O)N=C2S1	i	12	i	i	i	i	i	0.015	i	?	0.025	i
O=C(Nc1nnc(-c2ccc(F)cc2)o1)c1cccc([N+](=O)[O-])c1	i	48.1	i	i	i	i	0.0329	0.0902	0.0437	?	0.0722	0.0229
O=S1(=O)C=C(SCc2cccc(Cl)c2)Nc2ccccc21	i	-3.4	nt	i	nt	i	?	i	i	i	0.016	i
O=C(COc1ccccc1)NC(=S)Nc1ccc2c3c(cccc13)CC2	i	nt	nt	i	i	i	nt	nt	nt	nt	nt	nt
CN(C)S(=O)(=O)c1cc(NC(=O)CSc2ncc(C(F)(F)F)cc2Cl)ccc1Cl	i	49.7	i	i	i	i	i	i	?	i	i	i
Cn1c(Oc2ccc(F)cc2)c(C=O)c2ccccc21	i	i	i	i	i	i	nt	nt	nt	nt	nt	nt
COc1ccc(NC2=NC(=S)N(c3cccc(C)c3)C23CCCCC3)cc1	i	7.3	nt	i	nt	i	i	0.016	i	0.011	?	i
O=C(CNC(=O)c1cccs1)NC1=NCCS1	i	2.9	i	i	nt	i	i	i	i	i	i	i
COCCNC(C)C(=O)C12CC3CC(CC(C3)C1)C2 (stereo unspecified)	i	9	i	i	nt	i	i	i	i	i	i	i
Cc1ccc(CNC(=O)c2ccc(N3CCCC3=O)cc2)cc1	i	-4.3	nt	i	nt	i	i	i	i	i	i	i
COc1cccc(CNS(=O)(=O)c2cn(C)cn2)c1	i	7.2	i	i	i	i	i	i	i	i	i	i
Cc1cccc(C)c1NC(=S)NNc1ncc(C(F)(F)F)cc1Cl	i	i	nt	i	i	i	nt	nt	nt	nt	nt	nt
Cc1ccc(C)c(C(=O)CC2(O)C(=O)N(C)c3ccccc32)c1 (stereo unspecified)	i	i	nt	i	i	i	nt	nt	nt	nt	nt	nt
Cc1noc(/C=C/N(C)C)c1S(=O)(=O)N(C)CC(=O)NC1CCCCC1	i	-7.1	i	i	nt	i	i	i	i	?	?	i
Cn1ccnc1C1CCCCN1C(=O)c1cc(COc2ccc(F)cc2Cl)on1 (stereo unspecified)	i	i	i	i	i	i	nt	nt	nt	nt	nt	nt
SMILES	S1P4 agonist	KCC2 mod	S1P3 antagonist	RAM inhibit	ROMK mod	S1P4 antagonist	KCC2 sec1	KCC2 bumet counter	KCC2 sec2	HEK counter1	KCC2 ouabain	HEK counter2
CC(C)C1Cc2c(sc(NC(=S)NC(=O)c3ccccc3)c2C#N)CO1 (stereo unspecified)	i	i	i	i	nt	i	nt	nt	nt	nt	nt	nt
O=c1c2cc(Cl)ccc2nc(-c2ccccc2)n1O	i	50	i	i	i	i	0.032	0.073	i	0.034	0.052	0.018
O=C(CCCN1C(=O)/C(=C/c2ccccc2Cl)SC1=S)NNC(=O)c1cccnc1	i	-4.9	i	nt	nt	i	i	i	i	i	0.017	i
Cc1cc(C)cc(NC(=S)NN)c1	i	i	i	i	i	i	nt	nt	nt	nt	nt	nt
Cn1nnnc1SCc1nnc(-c2ccccc2Br)o1	i	i	nt	i	nt	i	nt	nt	nt	nt	nt	nt
CN(C)CCCNc1ccc(S(N)(=O)=O)cc1[N+](=O)[O-]	i	2.81	i	i	i	i	i	i	i	i	i	i
N#CC1=C(N)N=C(SCc2ccccc2)C(C(N)=O)C12CCCCC2 (stereo unspecified)	i	-5.5	i	i	nt	i	i	0.0094	?	i	0.014	i
Cc1nc(NC(C)c2ccccc2)c2c3c(sc2n1)CCC3 (stereo unspecified)	i	-6.3	nt	i	i	i	i	i	i	i	i	i
O=C(CN1C(=O)CSc2ccccc21)N1CCc2ccccc21	i	-4.86	i	i	nt	i	i	i	i	i	0.0138	i
CCc1nnc(NC(=O)Cc2ccc(Br)cc2)s1	i	i	i	i	i	i	nt	nt	nt	nt	nt	nt
CCOC(=O)c1sc(-c2ccc(C)cc2)c(C#N)c1C	i	5.3	i	i	i	i	i	i	i	i	i	i
Cc1ccc(C(=O)CSc2nnc(COc3cccc4cccnc34)o2)cc1	i	-4	i	i	i	i	?	?	?	i	i	i
Cc1ccc(C(=O)NC(=S)NNC(=O)c2ccccc2[N+](=O)[O-])cc1	i	i	nt	i	nt	i	nt	nt	nt	nt	nt	nt
C/C(=N\NC(=S)NCc1ccccc1)c1ccc(C#N)cc1	i	i	i	i	i	i	nt	nt	nt	nt	nt	nt
